The record followed here is the supplement of paper PMC11219838.

A number with no mark means an inactive call.

This assay has as its system Caenorhabditis elegans L1 (N2). Kind of assay: survival and reproduction score of C. elegans L1 (0: 0-10 living worms, 1: 11-20, 2: 21-50, 3: >50, 4: overgrown) (score 0-4); higher = more worms, less nematicidal, active = 1 or less; extreme values may be limits of the assay. Conditions: 60 µM; 6 days; temperature: 20 °C. In short, it runs like this: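 Worm survival and reproduction were recorded as an ordinal score of living worms per well, read under a dissection microscope. Each 96-well well held about 20 synchronized C. elegans N2 L1s with E. coli HB101 in liquid NGM and compound at 60 µM final (0.6% v/v DMSO), sealed and shaken at 200 rpm, 20 °C, for 6 days. Scores ranged from 0 (0–10 worms) to 4 (overgrown, starved) and were the mean of two biological replicates.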
Take `COc1ccc(NC(=O)c2ccccc2-c2nc(-c3ccccc3C)no2)cc1`: the “survival and reproduction score” value was 4. Regarding `Cc1cc(OCc2nc(-c3ccncc3)no2)c(C)cc1Br`, the “survival and reproduction score” value was 4.

On to `Cc1cc(Br)ccc1OCc1nc(-c2cccnc2)no1`, for which the “survival and reproduction score” value was 4. To `O=C(Nc1cccc(-c2noc(-c3cccnc3)n2)c1)c1cccs1` belongs 4. To `COc1ccccc1-c1nc(-c2ccccc2)no1` belongs 4; to `CCOc1ccccc1-c1nnc(SCC(=O)Nc2nccs2)o1`, 4; to `COc1ccc(-c2noc(COc3ccc4c(c3)CCCC4)n2)cc1`, 4. For the compound `O=C(CSc1nnc(-c2ccc(Cl)cc2Cl)o1)Nc1ccccn1`, the “survival and reproduction score” value was 4.

As to `Clc1ccc(OCc2nc(-c3ccccc3)no2)c(Br)c1`, the “survival and reproduction score” value was 1 (active). Then `Fc1ccc(-c2noc(COc3ccccc3)n2)cc1`, with 3.5; and `COc1ccccc1-c1nc(-c2ccc(Cl)cc2Cl)no1`, with 4; and `Brc1cccc(-c2noc(-c3ccc4c(c3)OCO4)n2)c1`, with 4. With `CN(C)C(=O)c1ccccc1-c1nc(-c2ccc(Cl)cc2)no1`, the “survival and reproduction score” value was 4. To `Fc1ccc(-c2noc(COc3ccccc3Cl)n2)cc1` belongs 4; to `Cc1ccc(-c2noc(COc3ccc(Cl)cc3)n2)cc1`, 4; to `COc1ccccc1-c1nnc(SCC(=O)Nc2ccccc2Cl)o1`, 4. Then `COc1cccc(-c2noc(COc3cc(C)cc(C)c3)n2)c1`, with 4; and `COc1cccc(-c2noc(COc3ccc(Cl)cc3)n2)c1`, with 4. On to `Cc1cc(NC(=O)CSc2nnc(-c3ccccc3Cl)o2)no1`, for which the “survival and reproduction score” value was 4.

As for `COc1cccc(NC(=O)c2ccccc2-c2nc(-c3ccc(F)cc3)no2)c1`, the “survival and reproduction score” value is 4.

Turning to `COc1ccc(Cl)cc1-c1noc(COc2ccc(Cl)cc2)n1`, the “survival and reproduction score” value was 4.

As to `COc1ccc(-c2noc(-c3ccc(C)cc3Cl)n2)cc1`, the “survival and reproduction score” value was 4. Then `Cc1ccc(-c2noc(-c3ccc(C)cc3)n2)cc1`, with 0.5 (active). As for `CCNC(=O)c1ccccc1-c1nc(-c2ccccc2)no1`, the “survival and reproduction score” value was 4. With `CCSc1nnc(-c2ccc(Cl)cc2Cl)o1`, the “survival and reproduction score” value was 0 (active). Turning to `CCOc1ccc(-c2nc(-c3ccc(Cl)cc3)no2)cc1`, the “survival and reproduction score” value was 3.

Turning to `COc1ccc(-c2nnc(SCC(=O)Nc3c(F)cc(F)cc3Br)o2)cc1`, the “survival and reproduction score” value is 4. To `COc1nc(C)ccc1-c1noc(-c2ccc(Cl)cc2)n1` belongs 4; to `CCCCCSc1nnc(-c2ccc(Cl)cc2Cl)o1`, 2. To `COc1cccc(-c2nnc(SCc3ccccc3)o2)c1` belongs 4; to `Cc1ccc(-c2noc(-c3ccc(C)cc3Cl)n2)cc1`, 4; to `Cc1nc(CSc2nnc(-c3ccccc3)o2)cs1`, 4. Consider `Cc1ncc2c(c1-c1noc(-c3ccccc3)n1)CCC2`, for which the “survival and reproduction score” value is 4.

Consider `C#CCOc1ccc(-c2nc(-c3ccccc3)no2)cc1`, for which the “survival and reproduction score” value was 0 (active). To `O=C(CSc1nnc(-c2ccco2)o1)Nc1cccc2ccccc12` belongs 4; to `Clc1cccc(-c2nc(-c3ccc4c(c3)OCO4)no2)c1`, 4; to `CCNC(=O)c1ccccc1-c1nc(-c2ccc(OC)cc2)no1`, 4. Then `CC(C)(C)c1ccc(-c2nnc(SCc3cccc(C#N)c3)o2)cc1`, with 3.5; and `Cc1ccccc1-c1nc(-c2cccc(NC(=O)c3cccs3)c2)no1`, with 4.
